Activity calls are given as the source filed them. The calls were made as follows: active = hit-call score of the fitted dose curve at least 0.9, where 1 is the maximum; inactive = score below 0.9.
Key:
[1] = BSK_BT_PBMCCytotoxicity: PBMC Cytotoxicity Assessment in the BioMAP Diversity Plus: BT Assay (AID 2284225); conditions: primary human B cells with PBMC;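 also: PBMC viability measured by Alamar Blue dye reduction fluorescence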
Outline: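 Viability by Alamar Blue reduction (6 h, ex/em 546/580 nm) after 90 h culture of SEB/TSST-1-activated PBMC (20 ng/mL each) given compound 1 h before activation. DMSO served as baseline for curve fitting.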

[2] = read-out: Secreted IgG (sIgG), gene 3500; test: BSK_BT_sIgG: BioMAP Diversity Plus: BT Assay for Secreted IgG (sIgG) Biomarker Activity (AID 2284226); conditions: primary human B cells with PBMC
Outline: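 Cells (B cells with peripheral blood mononuclear cells) are dosed, cultured 24 h, then supernatant IgG is measured by ELISA. DMSO serves as negative control; curves are fitted for signal increase.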

[3] = BSK_BT_Bcell_Proliferation: Viability Assessment in the BioMAP Diversity Plus: BT Assay for B cell Proliferation (AID 2284227); conditions: primary human B cells with PBMC
Outline: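 Human B cells co-cultured with PBMC were dosed with test chemicals and relative cell number was quantified by SRB staining at 72 h. Cells were fixed in 10% TCA, stained with 0.1% SRB and read at 560 nm. Activity was fitted in the positive direction against DMSO.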

[4] = read-out: Interleukin 6 (IL6), IL6 (gene 3569); test: BSK_BT_xIL6: BioMAP Diversity Plus: BT Assay for Interleukin 6 (IL6) Biomarker Activity (AID 2284228); conditions: primary human B cells with PBMC
Outline: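 Human B cell plus PBMC co-culture exposed to test chemical for 24 h; secreted IL-6 quantified by Luminex xMAP bead assay. Activity fitted in the positive direction against DMSO as negative control and baseline.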

[5] = read-out: Tumor necrosis factor (Homo sapiens) (UniProt P01375); test: BSK_BT_xTNFa: BioMAP Diversity Plus: BT Assay for Tumor necrosis factor alpha (TNF-alpha) Biomarker Activity (AID 2284230); conditions: primary human B cells with PBMC
Outline: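 B cells with PBMC in co-culture, dosed and sampled at 24 h; secreted TNF-alpha measured by Luminex xMAP bead assay. Activity fitted in the gain direction against DMSO as negative control and baseline.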

[6] = read-out: Vascular cell adhesion molecule 1 (VCAM1), VCAM1 (gene 7412); test: BSK_MyoF_VCAM1: BioMAP Diversity Plus: MyoF Assay for Vascular cell adhesion molecule 1 (VCAM1) Biomarker Activity (AID 2284231); conditions: primary human lung fibroblasts
Outline: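 Primary human lung fibroblasts were dosed with test chemical for 24 h, then cell-surface VCAM-1 was measured by ELISA. Activity was fitted in the positive direction against DMSO as negative control and baseline.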

[7] = UKN4_HCS_LUHMES_cell_viability: Viability Assessment in the University of Konstanz (UKN) Leist Lab Neurite Outgrowth Assay in human LUHMES cells (UKN4) (AID 2284232)
Outline: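 Cells switched to differentiation medium at day 0, replated on day 2 in medium lacking cAMP and GDNF, and compound-treated once attached. Live staining began 23.5 h later, imaging followed at 24 h.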

[8] = UKN2_HCS_IMR90_cell_viability: Viability Assessment in the University of Konstanz (UKN) Leist Lab Neural Crest Cell Migration Assay in human induced IMR90 Pluripotent Stem Cells (UKN2) (AID 2284233);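 also: cells exposed to compound for 24 h after a 24 h migration phase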
Outline: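 After calcein-AM/Hoechst staining, viability is quantified by high-content fluorescence imaging, relative to DMSO, in iPSC (IMR90)-derived neural crest cells. Exposure lasts 24 h, starting after a 24 h migration period on PLO/laminin/fibronectin coating.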

Measured: AC50

Tumor necrosis factor (Homo sapiens), sequence (P01375 whole entry, looked up): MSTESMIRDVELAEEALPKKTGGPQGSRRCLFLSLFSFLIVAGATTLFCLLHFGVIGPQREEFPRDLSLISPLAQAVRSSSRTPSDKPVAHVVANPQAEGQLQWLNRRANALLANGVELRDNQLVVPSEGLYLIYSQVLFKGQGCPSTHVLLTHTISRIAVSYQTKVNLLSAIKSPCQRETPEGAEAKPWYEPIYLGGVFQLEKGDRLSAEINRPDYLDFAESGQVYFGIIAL

COCN(COC)c1nc(N(COC)COC)nc(N(COC)COC)n1
inactive: [1] | [2] | [3] | [4] | [5] | [6]

CC[N+](CC)(CC)Cc1ccccc1
inactive: [1] | [2] | [3] | [4] | [5] | [6]

Cc1cccc2c1ccc1ccccc12
inactive: [1] | [3] | [5] | [6]
active: [2] 26.6 µM | [4] 0.157 µM

CCCCCCCCCCCCCCCCCC[N+](C)(C)Cc1ccccc1
active: [1] 4.83 µM | [2] 0.66 µM | [3] 1.88 µM | [4] 6.37 µM | [5] 3.16 µM | [6] 2.72 µM

O=C(CCCN1CCC(O)(c2ccc(Cl)cc2)CC1)c1ccc(F)cc1
inactive: [7] | [8]

C=COC(=O)C(C)(C)CCCCCC
active: [6] 31 µM
inactive: [1] | [2] | [3] | [4] | [5]

Oc1cc2ccccc2cc1O
inactive: [1] | [2] | [3] | [4] | [5] | [6]

CCCCCc1ccc(O)cc1
inactive: [1] | [3] | [4] | [5]
active: [2] 20 µM | [6] 26.9 µM

C=CC(C)(CCC=C(C)C)OC(C)=O (configuration not stated)
inactive: [1] | [2] | [3] | [4] | [5] | [6]

CCOC(=O)CN[C@@H](C(=O)N1CC[C@H]1C(=O)NCc1ccc(/C(N)=N/O)cc1)C1CCCCC1
inactive: [1] | [2] | [3] | [4] | [5] | [6]

C[C@]12CC[C@@H]3c4ccc(O)cc4CC[C@H]3[C@@H]1C[C@@H](O)[C@@H]2O
inactive: [1] | [2] | [3] | [4] | [5] | [6]

CN(CCO)S(=O)(=O)C(F)(F)C(F)(F)C(F)(F)C(F)(F)C(F)(F)C(F)(F)C(F)(F)C(F)(F)F
inactive: [1] | [2] | [3] | [4] | [5] | [6]

OCCN1CN(CCO)CN(CCO)C1
inactive: [6]
active: [1] 30.2 µM | [2] 29.2 µM | [3] 38.2 µM | [4] 33.6 µM | [5] 34.1 µM

CC1=NN(c2ccccc2)C(=O)C1
active: [4] 3.91 µM
inactive: [1] | [2] | [3] | [5] | [6]

O=C1c2ccc(O)c(O)c2C(=O)c2c(O)ccc(O)c21
inactive: [1] | [2] | [3] | [4] | [5] | [6]

COc1cc(OC)nc(NC(=O)NS(=O)(=O)Nc2ccccc2C(=O)N(C)C)n1
inactive: [1] | [2] | [3] | [4] | [5] | [6]

C=CC(=C)CC/C=C(\C)CCC=C(C)C
inactive: [1] | [2] | [3] | [4] | [5] | [6]

NC(=NCCCCCCN=C(N)/N=C(\N)Nc1ccc(Cl)cc1)/N=C(\N)Nc1ccc(Cl)cc1
active: [1] 13.7 µM | [2] 2.87 µM | [3] 9.19 µM | [4] 8.83 µM | [5] 8.79 µM | [6] 4.99 µM

Cc1ccc(N=Nc2c(O)ccc3ccccc23)c(C)c1
active: [2] 10 µM
inactive: [1] | [3] | [4] | [5] | [6]

CC(C)(C)c1ccc(O)c(O)c1
active: [1] 25.2 µM | [2] 31.4 µM | [3] 29.1 µM | [4] 25.3 µM | [5] 31.5 µM | [6] 31.5 µM

O=C(NO)c1ccccc1
inactive: [1] | [2] | [3] | [6]
active: [4] 4.24 µM | [5] 19.2 µM

— PubChem BioAssay (EPA / NIEHS)
